Assay results published in ChEMBL document CHEMBL1961873, “Compounds: GSK PKIS; Assays: Nanosyn kinase panel” (2012).

Tests used:
[1] = target: T1, Ephrin type-B receptor 2 (Homo sapiens) (UniProt P29323); conditions: at 1 µM
T1 sequence (whole entry): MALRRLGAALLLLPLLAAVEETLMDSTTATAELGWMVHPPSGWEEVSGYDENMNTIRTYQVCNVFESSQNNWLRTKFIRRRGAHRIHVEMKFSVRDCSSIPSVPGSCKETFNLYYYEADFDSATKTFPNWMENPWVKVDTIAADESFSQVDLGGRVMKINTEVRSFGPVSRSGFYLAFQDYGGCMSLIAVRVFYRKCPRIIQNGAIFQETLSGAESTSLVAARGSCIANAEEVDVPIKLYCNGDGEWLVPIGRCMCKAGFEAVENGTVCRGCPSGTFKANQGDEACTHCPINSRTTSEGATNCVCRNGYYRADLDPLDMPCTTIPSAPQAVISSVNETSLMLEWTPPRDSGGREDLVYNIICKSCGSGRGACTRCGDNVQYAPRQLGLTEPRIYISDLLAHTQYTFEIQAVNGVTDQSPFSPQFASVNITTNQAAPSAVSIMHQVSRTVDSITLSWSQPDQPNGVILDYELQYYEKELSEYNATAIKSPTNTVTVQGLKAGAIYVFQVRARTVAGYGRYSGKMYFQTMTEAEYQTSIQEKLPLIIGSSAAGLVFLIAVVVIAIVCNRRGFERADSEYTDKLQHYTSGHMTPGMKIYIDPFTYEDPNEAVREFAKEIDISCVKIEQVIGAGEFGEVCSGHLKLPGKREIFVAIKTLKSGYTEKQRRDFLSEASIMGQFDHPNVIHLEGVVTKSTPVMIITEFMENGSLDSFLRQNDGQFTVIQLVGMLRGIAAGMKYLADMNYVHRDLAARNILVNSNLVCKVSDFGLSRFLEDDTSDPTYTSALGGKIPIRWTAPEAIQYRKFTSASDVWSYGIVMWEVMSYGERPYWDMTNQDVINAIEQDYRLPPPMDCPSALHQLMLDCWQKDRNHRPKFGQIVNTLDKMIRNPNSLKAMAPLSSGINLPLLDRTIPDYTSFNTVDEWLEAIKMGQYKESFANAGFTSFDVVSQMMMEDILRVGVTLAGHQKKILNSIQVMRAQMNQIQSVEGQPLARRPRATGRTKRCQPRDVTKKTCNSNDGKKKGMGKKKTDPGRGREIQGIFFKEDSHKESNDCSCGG

[2] = target: T2, Ephrin type-B receptor 3 (Homo sapiens) (UniProt P54753); conditions: at 0.1 µM
T2 sequence (whole entry): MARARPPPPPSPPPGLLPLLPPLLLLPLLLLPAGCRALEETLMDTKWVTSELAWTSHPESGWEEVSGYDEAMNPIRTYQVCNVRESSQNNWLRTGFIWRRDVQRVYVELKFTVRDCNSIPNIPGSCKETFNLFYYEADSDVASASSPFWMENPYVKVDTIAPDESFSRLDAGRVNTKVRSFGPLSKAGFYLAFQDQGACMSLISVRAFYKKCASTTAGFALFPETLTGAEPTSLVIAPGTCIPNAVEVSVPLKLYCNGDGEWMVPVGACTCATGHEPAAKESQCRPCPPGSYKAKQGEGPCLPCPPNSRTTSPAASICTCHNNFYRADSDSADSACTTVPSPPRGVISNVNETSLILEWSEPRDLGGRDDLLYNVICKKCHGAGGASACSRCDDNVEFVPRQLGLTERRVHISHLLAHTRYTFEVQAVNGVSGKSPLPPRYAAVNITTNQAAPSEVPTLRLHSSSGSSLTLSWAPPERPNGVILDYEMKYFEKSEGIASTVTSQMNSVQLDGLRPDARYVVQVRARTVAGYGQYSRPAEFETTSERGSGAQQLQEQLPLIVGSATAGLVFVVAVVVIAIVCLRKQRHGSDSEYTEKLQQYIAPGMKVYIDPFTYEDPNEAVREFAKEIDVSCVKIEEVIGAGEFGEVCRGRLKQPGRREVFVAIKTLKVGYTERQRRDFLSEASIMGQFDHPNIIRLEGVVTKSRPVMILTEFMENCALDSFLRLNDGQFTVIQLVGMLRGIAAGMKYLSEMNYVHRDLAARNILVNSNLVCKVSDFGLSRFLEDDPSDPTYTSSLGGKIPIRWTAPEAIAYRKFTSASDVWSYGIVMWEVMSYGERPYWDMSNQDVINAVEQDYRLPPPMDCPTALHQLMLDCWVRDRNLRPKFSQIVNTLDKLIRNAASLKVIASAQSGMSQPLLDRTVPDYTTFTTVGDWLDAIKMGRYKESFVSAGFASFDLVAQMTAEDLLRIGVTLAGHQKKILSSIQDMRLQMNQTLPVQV

[3] = target: T2, Ephrin type-B receptor 3 (Homo sapiens); conditions: at 1 µM
[4] = target: T3, Ephrin type-B receptor 4 (Homo sapiens) (UniProt P54760); conditions: at 0.1 µM
T3 sequence (whole entry): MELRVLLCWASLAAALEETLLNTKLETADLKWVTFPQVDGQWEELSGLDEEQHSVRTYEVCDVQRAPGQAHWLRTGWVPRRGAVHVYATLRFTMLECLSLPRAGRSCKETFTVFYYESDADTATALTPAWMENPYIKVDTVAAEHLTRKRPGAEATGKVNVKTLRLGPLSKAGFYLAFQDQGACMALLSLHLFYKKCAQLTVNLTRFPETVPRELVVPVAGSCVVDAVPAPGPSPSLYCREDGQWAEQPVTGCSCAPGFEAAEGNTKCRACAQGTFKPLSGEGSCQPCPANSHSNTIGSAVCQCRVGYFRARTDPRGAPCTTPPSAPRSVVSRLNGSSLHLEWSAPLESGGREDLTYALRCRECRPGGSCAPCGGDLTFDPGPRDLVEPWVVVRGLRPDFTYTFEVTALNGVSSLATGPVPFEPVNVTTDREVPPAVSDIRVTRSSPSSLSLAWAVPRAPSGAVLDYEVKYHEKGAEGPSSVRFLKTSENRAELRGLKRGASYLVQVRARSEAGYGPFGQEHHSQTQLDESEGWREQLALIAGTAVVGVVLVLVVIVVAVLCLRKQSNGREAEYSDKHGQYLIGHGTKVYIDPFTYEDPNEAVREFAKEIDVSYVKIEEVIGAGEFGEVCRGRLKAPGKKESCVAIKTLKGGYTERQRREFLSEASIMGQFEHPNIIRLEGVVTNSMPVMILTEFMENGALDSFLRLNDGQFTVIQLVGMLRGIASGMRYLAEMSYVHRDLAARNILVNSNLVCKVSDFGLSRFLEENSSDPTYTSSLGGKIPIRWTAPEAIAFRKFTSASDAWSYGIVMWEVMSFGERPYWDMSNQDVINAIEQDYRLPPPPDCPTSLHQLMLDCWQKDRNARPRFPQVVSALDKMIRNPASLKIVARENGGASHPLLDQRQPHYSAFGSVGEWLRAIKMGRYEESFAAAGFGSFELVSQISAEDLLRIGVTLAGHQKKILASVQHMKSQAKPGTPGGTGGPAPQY

[5] = target: T3, Ephrin type-B receptor 4 (Homo sapiens); conditions: at 1 µM
[6] = target: Receptor tyrosine-protein kinase erbB-2 (Homo sapiens) (UniProt P04626); conditions: at 0.1 µM
[7] = target: Receptor tyrosine-protein kinase erbB-2 (Homo sapiens) (UniProt P04626); conditions: at 1 µM
[8] = target: Receptor tyrosine-protein kinase erbB-4 (Homo sapiens) (UniProt Q15303); conditions: at 0.1 µM
[9] = target: Receptor tyrosine-protein kinase erbB-4 (Homo sapiens) (UniProt Q15303); conditions: at 1 µM
[10] = target: Tyrosine-protein kinase Fer (Homo sapiens) (UniProt P16591); conditions: at 0.1 µM;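 further: reported figures are averaged percent inhibition of FER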
Sequence of Tyrosine-protein kinase Fer (Homo sapiens) (P16591 whole entry, looked up): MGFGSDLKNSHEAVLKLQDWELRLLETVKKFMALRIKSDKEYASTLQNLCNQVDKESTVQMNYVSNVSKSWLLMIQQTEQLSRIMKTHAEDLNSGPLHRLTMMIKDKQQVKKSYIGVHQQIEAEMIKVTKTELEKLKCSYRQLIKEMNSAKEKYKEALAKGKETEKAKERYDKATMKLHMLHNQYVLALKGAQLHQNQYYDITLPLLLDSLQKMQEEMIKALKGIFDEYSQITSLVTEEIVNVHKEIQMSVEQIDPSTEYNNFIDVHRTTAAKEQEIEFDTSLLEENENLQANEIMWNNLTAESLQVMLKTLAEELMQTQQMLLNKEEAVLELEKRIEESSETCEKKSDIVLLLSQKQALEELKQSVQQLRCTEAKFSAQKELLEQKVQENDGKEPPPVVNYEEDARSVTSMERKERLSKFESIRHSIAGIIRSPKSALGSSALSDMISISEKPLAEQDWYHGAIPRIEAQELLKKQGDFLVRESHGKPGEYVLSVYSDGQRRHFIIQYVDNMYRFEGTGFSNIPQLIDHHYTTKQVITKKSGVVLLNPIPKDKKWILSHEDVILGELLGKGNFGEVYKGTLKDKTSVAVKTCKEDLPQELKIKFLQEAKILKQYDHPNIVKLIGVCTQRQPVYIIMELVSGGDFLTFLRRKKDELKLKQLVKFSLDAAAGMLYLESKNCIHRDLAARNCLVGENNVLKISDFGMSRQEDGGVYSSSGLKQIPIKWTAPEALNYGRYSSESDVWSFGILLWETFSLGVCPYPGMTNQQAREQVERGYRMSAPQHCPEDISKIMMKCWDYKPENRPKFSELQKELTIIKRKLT

Sequence of Receptor tyrosine-protein kinase erbB-4 (Homo sapiens) (Q15303 whole entry): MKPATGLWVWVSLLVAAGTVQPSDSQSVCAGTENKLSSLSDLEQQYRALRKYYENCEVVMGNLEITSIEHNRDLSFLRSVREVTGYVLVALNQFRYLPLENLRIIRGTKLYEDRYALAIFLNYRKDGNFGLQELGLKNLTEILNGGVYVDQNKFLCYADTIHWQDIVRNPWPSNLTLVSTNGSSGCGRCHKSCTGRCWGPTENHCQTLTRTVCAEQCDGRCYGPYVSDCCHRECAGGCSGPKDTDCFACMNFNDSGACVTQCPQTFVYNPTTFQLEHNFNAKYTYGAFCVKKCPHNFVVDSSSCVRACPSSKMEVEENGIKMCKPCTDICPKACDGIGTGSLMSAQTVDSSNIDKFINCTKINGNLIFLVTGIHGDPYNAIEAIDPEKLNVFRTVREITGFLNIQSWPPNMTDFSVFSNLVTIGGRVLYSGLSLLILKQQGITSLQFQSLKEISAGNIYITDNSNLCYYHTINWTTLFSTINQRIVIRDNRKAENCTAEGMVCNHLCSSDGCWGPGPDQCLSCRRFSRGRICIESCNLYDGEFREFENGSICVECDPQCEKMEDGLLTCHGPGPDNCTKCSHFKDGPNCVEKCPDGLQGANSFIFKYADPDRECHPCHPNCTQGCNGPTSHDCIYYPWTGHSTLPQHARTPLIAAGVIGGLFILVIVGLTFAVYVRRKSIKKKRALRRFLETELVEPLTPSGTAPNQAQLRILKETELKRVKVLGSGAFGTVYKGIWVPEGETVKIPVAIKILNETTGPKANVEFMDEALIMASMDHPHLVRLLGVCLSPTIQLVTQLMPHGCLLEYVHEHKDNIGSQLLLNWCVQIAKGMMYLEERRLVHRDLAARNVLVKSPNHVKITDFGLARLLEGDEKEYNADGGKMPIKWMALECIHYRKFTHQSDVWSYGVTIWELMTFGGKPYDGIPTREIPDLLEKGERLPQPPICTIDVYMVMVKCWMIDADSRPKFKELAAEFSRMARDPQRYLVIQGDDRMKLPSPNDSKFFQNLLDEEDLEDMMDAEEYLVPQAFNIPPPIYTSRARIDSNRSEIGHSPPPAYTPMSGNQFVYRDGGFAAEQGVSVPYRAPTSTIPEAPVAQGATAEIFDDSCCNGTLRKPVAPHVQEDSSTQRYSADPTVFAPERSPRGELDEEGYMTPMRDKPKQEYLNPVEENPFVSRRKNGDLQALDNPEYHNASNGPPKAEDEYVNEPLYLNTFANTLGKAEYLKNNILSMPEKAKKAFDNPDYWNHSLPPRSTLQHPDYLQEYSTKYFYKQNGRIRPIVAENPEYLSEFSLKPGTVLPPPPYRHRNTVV
Sequence of Receptor tyrosine-protein kinase erbB-2 (Homo sapiens) (P04626 whole entry): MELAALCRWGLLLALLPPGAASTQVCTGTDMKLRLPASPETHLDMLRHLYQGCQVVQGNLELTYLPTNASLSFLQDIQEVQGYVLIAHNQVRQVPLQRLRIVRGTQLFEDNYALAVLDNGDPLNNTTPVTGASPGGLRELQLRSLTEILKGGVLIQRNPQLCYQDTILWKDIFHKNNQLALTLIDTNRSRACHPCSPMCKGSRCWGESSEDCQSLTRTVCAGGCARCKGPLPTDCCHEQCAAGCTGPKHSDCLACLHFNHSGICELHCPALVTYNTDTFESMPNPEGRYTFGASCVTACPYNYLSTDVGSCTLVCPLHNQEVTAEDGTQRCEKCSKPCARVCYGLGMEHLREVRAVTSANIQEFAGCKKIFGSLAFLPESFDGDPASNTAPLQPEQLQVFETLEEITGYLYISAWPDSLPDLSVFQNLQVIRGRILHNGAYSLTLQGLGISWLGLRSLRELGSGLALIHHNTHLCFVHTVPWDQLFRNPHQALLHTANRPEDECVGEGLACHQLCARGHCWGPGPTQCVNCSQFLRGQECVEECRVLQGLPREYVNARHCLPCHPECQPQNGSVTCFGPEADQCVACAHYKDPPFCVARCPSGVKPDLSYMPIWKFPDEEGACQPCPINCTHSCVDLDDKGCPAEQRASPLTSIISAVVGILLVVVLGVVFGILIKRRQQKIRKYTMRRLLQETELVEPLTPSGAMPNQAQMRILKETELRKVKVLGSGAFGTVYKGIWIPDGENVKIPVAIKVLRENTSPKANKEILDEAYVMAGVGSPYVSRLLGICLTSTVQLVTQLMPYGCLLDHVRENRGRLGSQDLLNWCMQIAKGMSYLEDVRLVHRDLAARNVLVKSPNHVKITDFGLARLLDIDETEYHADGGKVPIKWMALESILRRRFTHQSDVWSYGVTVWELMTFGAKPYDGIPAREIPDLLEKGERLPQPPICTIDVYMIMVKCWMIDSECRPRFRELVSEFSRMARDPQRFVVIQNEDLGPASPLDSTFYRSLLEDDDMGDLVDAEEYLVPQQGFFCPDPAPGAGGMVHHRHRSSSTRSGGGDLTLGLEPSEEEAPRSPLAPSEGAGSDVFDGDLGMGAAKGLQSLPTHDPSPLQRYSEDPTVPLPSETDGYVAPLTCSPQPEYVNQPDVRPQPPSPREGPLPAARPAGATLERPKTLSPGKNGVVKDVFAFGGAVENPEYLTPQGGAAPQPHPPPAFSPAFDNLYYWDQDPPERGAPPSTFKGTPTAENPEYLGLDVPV

SMILES | inhibition [1] [%] | inhibition [2] [%] | inhibition [3] [%] | inhibition [4] [%] | inhibition [5] [%] | inhibition [6] [%] | inhibition [7] [%] | inhibition [8] [%] | inhibition [9] [%] | inhibition [10] [%]
Cc1cccc(Nc2ncc(-c3ccccc3)o2)c1 | 2.78 | 1.56 | 2.29 | 2.8 | 3.6 | 2.48 | 2.62 | 3.46 | 8.57 | 3.24
CCn1c(-c2nonc2N)nc2ccccc21 | 10.1 | 5.49 | 2.17 | 1.03 | 1.88 | 0.88 | -2.17 | 12.3 | 12.3 | 5.9
COc1ccc2[nH]c3c4[nH]c5ccc(OC)cc5c4c4c(c3c2c1)C(=O)NC4=O | 17.6 | 0.84 | -4.62 | -0.01 | 4.21 | 1.76 | 5.83 | 14.5 | 45.9 | 29.1
O=C(Nc1n[nH]c2cc(-c3ccc(F)cc3)ccc12)C1CC1 | 7.07 | 5.69 | 1.87 | 1.47 | 2.87 | 1.75 | -0.76 | 6.81 | 11.6 | 5.3
COc1cc2c(cc1Nc1nc(Nc3ccsc3C(N)=O)c3cc[nH]c3n1)N(C(=O)CN(C)C)CCC2(C)C | 9.01 | – | -7.19 | 2.71 | 2.72 | 2.91 | -0.07 | 14.2 | 36.4 | 95.5
COc1ccc2c(-c3ccnc(Nc4cccc(OC(F)(F)F)c4)n3)cnn2n1 | 14.9 | 3.51 | 5.86 | 0.79 | 4.73 | 1.6 | 2.79 | 8.76 | 9.71 | 4.88
CC(=O)Nc1cccc(C#Cc2cncnc2Nc2ccc(OCc3cccc(F)c3)c(Cl)c2)c1 | 10.7 | 4.08 | 0.84 | 1.66 | 2.84 | 0.38 | 10.5 | 20.5 | 57.1 | 1.31
CC1=C(C(=O)Nc2cc(Cl)c3[nH]ncc3c2)C(c2ccc(C(F)(F)F)cc2)CC(=O)N1 (centres undefined) | 6.01 | 5.62 | 2.94 | -1.21 | 0.29 | 2.74 | 1.78 | 11.9 | 31.2 | 4.27
NC(=O)c1sc(-n2cnc3ccc(C(F)(F)F)cc32)cc1OCc1ccccc1Br | 7.8 | 7.23 | 4.9 | -1.54 | 0.48 | 1.83 | 1.49 | 6.27 | 10.9 | 2.63
COc1ccc(-c2cc(-c3c[nH]nc3-c3ccccn3)ccn2)cc1 | 10.2 | 4.76 | 2.2 | 2.71 | 2.68 | 2.88 | 6.13 | 9.37 | 10.6 | 3.16
CN1CCC(n2cnc(-c3ccc(F)cc3)c2-c2ccnc(Nc3ccccc3)n2)CC1 | 44.1 | 4.66 | 2.3 | 3.77 | 12.6 | 5.05 | 15.9 | 10.6 | 27.2 | 1.86
Cc1cccc2c1NC(=O)/C2=N\Nc1ccc(S(N)(=O)=O)cc1 | 5.1 | 5.12 | 2.12 | 1.36 | 2.09 | 0.78 | 1.05 | 11.5 | 11 | 1.4
COc1cc(Nc2nccc(Nc3ccc4c(C)n[nH]c4c3)n2)cc(OC)c1OC | 65.5 | 2.52 | 0.24 | 11.2 | 54.8 | -1.05 | 0.32 | 11.9 | 27.6 | 6.42
CCCN(CCS(C)(=O)=O)Cc1ccc(-c2ccc3ncnc(Nc4ccc(OCc5cccc(F)c5)c(Cl)c4)c3c2)o1 | 5.21 | 4.42 | 2.17 | 3.87 | 1.36 | 19.1 | 82.1 | 76.3 | 79.2 | 2.14
Fc1cccc(COc2ccc(Nc3ncnc4sc(-c5ccco5)cc34)cc2Cl)c1 | 8.15 | 5.55 | 4.99 | 4 | 2.19 | -0.58 | 14.7 | 28.4 | 75.8 | 1.71
c1ccc(-c2nc3n(c2-c2ccc4c(c2)OCO4)CCC3)nc1 | 3.77 | 4.03 | -0.67 | 0.53 | 1.11 | 1.28 | -0.6 | 3.67 | 1.72 | 2.91
COC(=O)Nc1nc2ccc(Oc3ccc(NC(=O)Nc4cccc(Cl)c4)cc3)cc2[nH]1 | 68 | 4.58 | 5.18 | 4.66 | 14.4 | -0.47 | 5.3 | 6.76 | 9.87 | 1.61
